# Laboratory results as given in PubChem BioAssay AID1220 (Sanford-Burnham Center for Chemical Genomics, 2008).
# In all, about 190,000 compounds went through this assay and about 1,300 (0.68%) were called active. No stated cut-off is given here; in the data, active means inhibition above about 50%; inactive means the rest. Only a selection was taken, and actives are over-represented in it overall.
# Target: Mannose-6-phosphate isomerase (Homo sapiens) (UniProt P34949)
# Experiment: human PMI inhibitors, high substrate, primary screen, biochemical, fluorescence intensity, high mannose 6-phosphate (AID 1220)
# Settings: recombinant PMI enzyme, coupled fluorescence intensity; at 20 µM; hits give high values
# Mannose-6-phosphate isomerase (Homo sapiens), sequence (P34949 whole entry, looked up): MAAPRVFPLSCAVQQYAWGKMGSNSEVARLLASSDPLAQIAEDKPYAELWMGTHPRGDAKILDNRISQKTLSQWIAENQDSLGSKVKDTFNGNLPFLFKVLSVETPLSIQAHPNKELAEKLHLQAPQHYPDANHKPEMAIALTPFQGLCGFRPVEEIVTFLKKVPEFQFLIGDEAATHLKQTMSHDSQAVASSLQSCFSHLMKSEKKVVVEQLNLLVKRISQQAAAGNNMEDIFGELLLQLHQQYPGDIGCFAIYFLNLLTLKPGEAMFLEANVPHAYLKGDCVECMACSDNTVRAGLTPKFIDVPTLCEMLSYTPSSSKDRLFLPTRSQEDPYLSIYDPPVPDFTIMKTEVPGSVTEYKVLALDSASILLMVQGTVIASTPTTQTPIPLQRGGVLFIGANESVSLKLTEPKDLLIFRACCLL
row,SMILES,inhibition
1,CC1=CC(=NOC(=O)c2cccc([N+](=O)[O-])c2)C=C(C)C1=O,19.6% (inactive)
2,O=C(N/N=C/c1ccc2c(c1)OCO2)c1sc2cccc(Cl)c2c1Cl,12.6% (inactive)
3,O=c1[nH]c2cc3c(cc2cc1CN(Cc1nnnn1CC1CCCO1)C1CCCC1)OCO3 (centres undefined),-6.2% (inactive)
4,CCN=c1scc(-c2ccco2)n1/N=C/c1ccc(OC)c(O)c1,-17.3% (inactive)
5,NC(=O)NNC(=S)Nc1cccc2ccccc12,27.8% (inactive)
6,O=C1c2ccccc2C(=O)c2c1oc(C(F)(F)F)c2C(=O)c1ccccc1,-32.9% (inactive)
7,COc1ccc(CN(Cc2cc3cc(OC)c(OC)cc3[nH]c2=O)C(=O)NC2CCCCC2)cc1,0.5% (inactive)
8,Cc1cc(N2CCOCC2)nc2ccc(NC(=O)C3CCC(C)CC3)cc12 (centres undefined),0.8% (inactive)
9,O=C1OCCC1Sc1nc2ccccc2c(=O)n1Cc1ccccc1 (centres undefined),-1.6% (inactive)
10,CCOC(=O)CNC(=O)CSc1nnc(-c2ccco2)n1N,6.3% (inactive)
11,Cc1cc2cc(C=C(C#N)C#N)c(Cl)nc2cc1C,54.1% (active)
12,CCOC(=O)Cc1csc(NC(=O)c2csc3c2CCCC3)n1,2% (inactive)
13,COc1ccc2c(c1)Cc1sc(NC(=O)c3ccco3)nc1-2,45.8% (inactive)
14,COCCNC(=S)Nc1cccc2cnccc12,48% (inactive)
15,O=C(C[n+]1ccc(-c2cc(C(=O)Nc3cccc(C(F)(F)F)c3)c3ccccc3n2)cc1)c1cccc([N+](=O)[O-])c1,-6.2% (inactive)
16,Cn1c(-c2ccc(F)cc2)cnc1NCc1cc2c(cc1[N+](=O)[O-])OCO2,15.7% (inactive)
17,COCc1ccc(CN2CCc3c([nH]c4ccccc34)C2C(C)(C)C)o1 (centres undefined),14.1% (inactive)
18,O=C(NC(=S)Nc1cccc2cccnc12)c1ccccc1,10% (inactive)
19,COc1ccc2c(c1)C1=NN(/C(C)=C\C(C)=O)C(c3ccccc3)C1CC2 (centres undefined),47.7% (inactive)
20,COc1ccccc1OCc1ccc(C(=O)NCc2cccnc2)o1,6.8% (inactive)
21,CC(NC(=O)COC(=O)CC(c1ccccc1)c1ccccc1)c1ccccc1 (centres undefined),7.9% (inactive)
22,C=CCN1C(=NC(=O)CCC)SC2CS(=O)(=O)CC21 (centres undefined),-8.2% (inactive)

row,SMILES,inhibition
1,COCCNC(=O)C1=NOC(Cn2cc(C#N)c(=O)n(C)c2=O)C1 (centres undefined),5.3% (inactive)
2,NC(=O)C1(N2CCCCC2)CCN(CC(=O)Nc2cc(Cl)ccc2Cl)CC1,7.2% (inactive)
3,Cc1cc(NC(=O)COC(=O)C2COc3ccccc3O2)no1 (centres undefined),-4.4% (inactive)
4,Oc1c(Cl)cc(Cl)cc1C=Nc1ccc(Br)cc1,17.7% (inactive)
5,CC1CCN(S(=O)(=O)c2ccc(NC(=S)NC(=O)c3ccc(Cl)cc3)cc2)CC1,-6.2% (inactive)
6,C=CCNC(=S)Nc1ccccc1,9% (inactive)
7,O=C(CCN1CCN(c2ccccc2F)CC1)Nc1ccccc1F,-3.7% (inactive)
8,O=C1S/C(=C\c2ccc(N3CCOCC3)o2)C(=O)N1c1ccccc1,53.8% (active)
9,O=C(NCC1CCCO1)c1coc2nc3ccccc3nc12 (centres undefined),-9.5% (inactive)
10,O=Cc1cc2ccccc2nc1SCCCF,4.2% (inactive)
11,CCOC(=O)Cn1c2ccc(C)cc2c2nc(C)sc21,26.1% (inactive)
12,CCc1ccc(S(=O)(=O)/N=C2/C=C(Sc3ncn[nH]3)C(=O)c3ccccc32)cc1,90.6% (active)
13,O=C(Cc1ccc(Cl)cc1)NCCS(=O)c1ccc(Cl)cc1 (centres undefined),8% (inactive)
14,c1ccc(-n2cnc3ccccc32)cc1,-1.2% (inactive)
15,CCc1ccc(C2C(C#N)=C(N)OC3=C2C(=O)CCC3)s1 (centres undefined),6.1% (inactive)
16,Cc1ccc2[nH]c(=O)c(-c3nc4c(C)cccn4c3NCc3ccco3)cc2c1,55.2% (active)
17,Cc1ccc(N=Cc2sc(O)c3ccccc23)c(C)c1,2.2% (inactive)
18,CCC1CCCCN1C(=O)c1c[nH]c2ccc(S(=O)(=O)N(C)c3ccc(Cl)cc3)cc2c1=O (centres undefined),1.6% (inactive)
19,Cc1c(Cl)c(C(=O)Nc2nc3ccccc3n2CCN2CCCCC2)nn1C,55.1% (active)
20,COC(=O)Nc1sc2c(c1C(N)=O)CCC(C)C2 (centres undefined),59.6% (active)
21,Cc1ccc(S(=O)(=O)N2CCOCC2)cc1C(=O)Nc1ccccn1,4.2% (inactive)
22,COc1ccc(CNCC(O)(c2ccc(Cl)cc2)c2ccc(Cl)cc2)cc1OC,55.1% (active)

row,SMILES,inhibition
1,COc1ccc(CN=CC2=C(O)CNC2=O)cc1OC,-8.2% (inactive)
2,COc1ccc(N2C(=O)N(Cc3cccc(F)c3)c3ccccc3S2(=O)=O)cc1,0.3% (inactive)
3,CN(C)c1ccc(NC(=O)Nc2cccc3ccccc23)cc1,25.8% (inactive)
4,CCOc1cccc(C=Nc2cc(C)cc(C)c2O)c1O,7% (inactive)
5,CCOc1cc(/C=C2/C(=O)N(c3ccccc3)N=C2C)ccc1OC(=O)c1cccs1,17% (inactive)
6,NC(=S)N/N=C\c1c2ccccc2cc2ccccc12,-132% (inactive)
7,O=C1C=C(Nc2ccccc2O)c2ccccc2C1=O,62.6% (active)
8,COc1cc(OC)c(C2CC(=O)N3CN(c4ccc(C)cc4)CSC3=C2C#N)cc1OC (centres undefined),28.2% (inactive)
9,CC(=O)Oc1c(C)cc(O)c2ccccc12,19.2% (inactive)
10,O=C(Nc1nc(-c2cccs2)cs1)c1ccco1,12.4% (inactive)
11,O=[N+]([O-])c1cc2oc3c(c2c(C=NCc2ccncc2)c1O)CCCC3,52.5% (active)
12,CC(C)Cn1c(N)c(C(=O)NCCN2CCOCC2)c2nc3ccccc3nc21,20.7% (inactive)
13,COc1ccc(OC)c(C2CC(=O)N3CN(c4ccccc4F)CSC3=C2C#N)c1 (centres undefined),17.1% (inactive)
14,Cc1cc(C)nc(NS(=O)(=O)c2ccc(Br)s2)c1,42.1% (inactive)
15,O=C(/C=C\NCC(=O)c1ccccc1)c1ccc(F)cc1,-70.8% (inactive)
16,CCOc1cc(NC(=S)Nc2cccc(OC)c2)c(OCC)cc1NC(=O)C1CC1,56.8% (active)
17,O=C1/C(=C/c2ccco2)CCc2ccccc21,56.9% (active)
18,Cc1noc(C)c1S(=O)(=O)N1CCC(C(=O)NCCCN2CC(C)CC(C)C2)CC1 (centres undefined),54.6% (active)
19,COc1cc(C)c(NC(=S)Nc2cccc(Cl)c2)cc1OC,24.5% (inactive)
20,O=C(Nc1cccn(Cc2c(Cl)cccc2Cl)c1=O)C1CC1,3.9% (inactive)
